Assay outcomes (PubChem BioAssay)
An excerpt weighted towards active compounds, which were near 3% of everything screened.
Vif inh: blocks HIV Vif function | inhibition, % at 7.49 µM | actives 0.35% (n = 340,000) | AID 602346 | HEK293T cells, Vif self-association by quenched fluorescence, imaging, 24 h; in the data active means inhibition above about 50%, passing the limit was not always enough; inconclusive means no clear call, values can overlap the other calls; inactive means below about 31%
Wnt act: activators of Wnt/beta-catenin signaling. actives 1.2% (n = 300,000). Wnt/beta-catenin reporter cell assay, activator, plate reader. activation, % at 9.35 µM; in the data active means activation above about 30%, passing the limit was not always enough; inconclusive means no clear call, values can overlap the other calls;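 further: 0% = neutral control wells and 100% = positive control wells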
esBAF inh: inhibitors of esBAF chromatin remodeling in mouse ES cells. Bmi1-luciferase knock-in reporter, 24 h; 100% = twice the neutral-well signal. reporter increase, % at 12.5 µM. actives 2% (n = 350,000). AID 602393; in the data active means activation above about 40%; inconclusive means no clear call, values can overlap the other calls;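 further: 0% = median of the plate's neutral control wells and 100% = double that signal; a rise in the Bmi1 reporter signal indicates esBAF inhibition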
MITF TRPM1 HTS: activators of MITF-driven TRPM1 promoter activity in SK-MEL-5 cells; SK-MEL-5 TRPM1-promoter luciferase, 24 h; % of positive control, neutral wells = 0; activation, % at 12.5 µM; actives 0.75% (n = 300,000);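 active means mean activation of at least 80% with every replicate also reaching 80%; inconclusive means mean reaches 80% but some replicate falls short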;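 further: 0% = neutral control wells and 100% = parthenolide positive control wells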
Glyco luc inh: N-linked glycosylation inhibition; D54 ERlucT glycosylation luciferase reporter, 24 h; percent of 100 nM tunicamycin response; reporter increase, % at 12.5 µM; actives 0.23% (n = 360,000); AID 588692;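 active means mean luciferase reporter signal, scaled so untreated is 0 and the glycosylation-blocking control 100, at or above a set limit in every replicate; inconclusive means mean reaches the limit but not every replicate does; inactive means mean below the limit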;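 further: luciferase carries N-glycosylation sites so blocking glycosylation raises the light; 0% = median of neutral control wells and 100% = median of 100 nM tunicamycin wells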
PfHsp90 set2: inhibits growth of yeast expressing Plasmodium falciparum Hsp90; inhibition, % at 9.4 µM; AID 504621; actives 0.32% (n = 310,000); S. cerevisiae expressing PfHsp90, BacTiter-Glo ATP, 48 h; yeast lacking PDR1 and PDR3 efflux regulators;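 active means every replicate shows inhibition above about 80%, whatever the replicate mean, limit read from the data; inconclusive means mean inhibition reaches the set limit but some replicate falls short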;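 further: 0% = DMSO neutral controls and 100% = 20 µM radicicol positive controls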
The depositor's hits bear a star; ? = inconclusive; . = no result given; + = active, no number.

SMILES	Vif inh	Wnt act	esBAF inh	MITF TRPM1 HTS	Glyco luc inh	PfHsp90 set2
COc1ccc(C2=Nc3ccccc3OC2)cc1	.	21	64*	64	-1	-8
Nc1c(C(=O)Nc2ccc3c(c2)OCCO3)nnn1Cc1cccc(F)c1	20	?	69*	115*	-4	15
O=C(O)CN1C(=O)c2cccc3c(Br)ccc1c23	-4	0	-1	.	1	0
O=C1Nc2ccccc2S/C1=C/NCc1ccccc1Cl	0	.	.	15	-1	5
Cc1nc(NCCc2ccccc2)sc1C(=O)N(C)C	-7	8	41*	41	1	14
Cc1cccc(C)c1NC(=O)c1c[nH]c2ccccc12	-6	23	49*	77	-12	0
CN(CC(=O)N1CCOCC1)S(=O)(=O)c1cc(Cl)ccc1Cl	-8	-2	-8	-4	0	27
COC(=O)CCC(=O)OC1(C)C(=O)C2=CN(c3ccccc3)C(c3ccc(OC)cc3)=CC2=C(Br)C1=O (stereo not drawn)	.	3	.	-8	0	.
CCOC(=O)c1c(NC(=O)c2cc(C)oc2C)sc(C(=O)Nc2ccc(Cl)cc2)c1C	.	42*	?	75	0	-7
Cc1ccc(-n2c(Cc3cccn3C)nnc2SCC(=O)N2CCc3ccccc32)cc1	-6	.	-2	0	-1	0
c1ccc(CSc2snnc2-c2ccccc2)cc1	-13	.	?	.	-2	.
CC(C)Oc1ccc(C(=O)Nc2ccc(NC(=O)c3ccco3)c(Cl)c2)cc1	-12	.	36	50	-2	17
CCc1ccc(NC(=O)c2ccc3nc(N)sc3c2)cc1	-2	.	50*	?	-3	-35
O=C(NCc1ccc(Cl)cc1)c1ccc(Cl)cc1[N+](=O)[O-]	0	0	-8	9	-1	10
Cc1ccnc(NC(=O)c2cc3cc(F)ccc3s2)c1	-1	38*	17	52	-11	3
N/C(Cc1ccc(Cl)cc1Cl)=N\OC(=O)c1cccs1	.	?	28	11	1	83*
CCOC(=O)[C@H]1[C@H]2COc3ccc(Br)cc3[C@@H]2N2C(=O)c3cc(OC)c(OC)cc3NC(=O)[C@@]12C	-7	0	-2	-12	31*	5
CC(=O)c1ccc(OCc2cc(C(=O)N(C)Cc3nc4c(C)cccc4[nH]3)no2)cc1	-6	-1	-4	1	-3	-16
O=C(O)CC(C(=O)O)n1nc(-c2ccccc2)cc1-c1ccccc1 (stereo not drawn)	8	.	58*	3	0	7
CCOc1ccc(-c2noc(CCCC(=O)NC3CCCC3)n2)cc1OC	-11	6	-2	9	2	10
CC(=O)Nc1ccc(S(=O)(=O)Nc2nc3ccc(C)cc3s2)cc1	3	.	1	.	1	-13
O=C(Nc1ccccc1)C1=C[C@H](c2ccccc2)C[C@H](OCCCCO)O1	-4	33*	51*	68	0	17
COc1ccc(C=C(C#N)c2ccc(OC)cc2)cc1	-1	13	55*	43	0	-31
O=C(Nc1ccc2c(c1)CCC2)Nc1ccc(F)cc1F	-7	41*	71*	79	-7	8
C(=N\Nc1nncc2ccccc12)/c1ccccc1	11	38*	38	39	-7	13
SMILES	Vif inh	Wnt act	esBAF inh	MITF TRPM1 HTS	Glyco luc inh	PfHsp90 set2
C#CCOCCOCCOCCNc1nc(N2CCN(C(=O)CCCCCCCCCCNC(=O)[C@H]([C@@H](C)CC)n3cc(CCCCCN)nn3)CC2)nc(N2CCN(C(=O)CCCCCCCCCCNC(=O)[C@H]([C@@H](C)CC)n3cc(CCCCN=C(N)N)nn3)CC2)n1	+	.	-14	-97	-13	21
CCCC(=O)c1ccc(N2CCC(C)CC2)c(F)c1	1	52*	.	69	-1	5
COc1c(C(=O)Nc2ccc(Br)cn2)ccc2ccccc12	-16	29	49*	67	1	5
CC(=O)Nc1cccc(NC(=O)CSc2ccc(-c3ccccn3)nn2)c1	-6	0	.	-8	-6	26
COCC(=O)N(Cc1cc2ccccc2[nH]c1=O)c1ccccc1OC	24	0	-8	-6	1	-9
COc1ccc(C)cc1NC(=O)C1CCN(C(=O)c2ccco2)CC1	54*	0	-3	-3	0	16
COc1ccc(C(=O)NC(=S)NCc2cccnc2)cc1[N+](=O)[O-]	5	-9	.	-12	2	-10
O=C(COC(=O)c1ccc(O)cc1O)NC12CC3CC(CC(C3)C1)C2	-3	18	?	50	-4	12
CC1Cc2nc(SCC(=O)c3ccccc3)n(Cc3ccccc3)c(=O)c2S1 (stereo not drawn)	-9	15	81*	.	3	-9
O=C(OCC(=O)N1CCCCCC1)c1ccccc1Br	13	14	54*	75	-5	16
CCOC(=O)Cc1csc(NC(=O)c2ccc(Br)cc2)n1	8	1	9	1	0	1
C=CCn1c(COc2ccccc2)nc2ccccc21	-2	4	50*	28	-2	-8
Cc1c(C(=O)Nc2ccncc2)sc2nc(-c3ccccc3)cn12	-9	3	-5	.	-6	0
C=CCOC(=O)Cn1cnc2c(sc3nc(C)cc(C)c32)c1=O	-5	27	37	57	1	9
O=C(Cc1ccc([N+](=O)[O-])cc1)Nc1cccnc1	-2	7	.	7	0	-3
O=C(CCC1CCCN(C(=O)Cn2cnnn2)C1)NCc1ccc(F)c(F)c1 (stereo not drawn)	-1	0	.	-5	0	0
O=C(O)Cn1c(O)c(C2=c3ccccc3=NC2=O)sc1=O	-6	5	4	-25	1	-18
COc1ccc(C(=O)c2ccccc2O)c(O)c1	-9	-2	15	17	-1	0
N#Cc1ccccc1OCC(=O)Nc1ccc2c(c1)OCO2	-2	3	65*	.	-4	.
Cc1ccccc1NC(=S)N1CCCC(c2nc3ccccc3[nH]2)C1 (stereo not drawn)	-1	-2	.	-2	0	18
O=C(/C=C/c1ccccc1)Oc1ccc(C(=S)N2CCOCC2)cc1	-7	-1	.	9	1	3
COc1ccccc1NC(=O)C1C2CCCCC21 (stereo not drawn)	-2	1	7	.	0	-24
CC1(C)CC(=O)C(N=Nc2ccc(-c3ccccc3)cc2)=C(O)C1	8	0	.	96*	1	7
Cc1nc(Nc2ccccc2C(F)(F)F)sc1C(=O)N(C)C	-1	16	49*	55	4	11
COc1ccc(NC(=O)CN(C)C(=O)C2CSC3(C)CCC(=O)N23)cc1 (stereo not drawn)	21	9	1	10	0	-8
Cc1ccc2nc(-c3ccc(NS(=O)(=O)c4ccc(F)cc4)cc3)sc2c1	-1	44*	.	40	-6	109*
O=C(Nc1cccc(Cl)c1)c1ccccc1	-5	20	42*	78	0	-5
CCCCNC(=O)C1CCN(Cc2ccc(OCc3ccccc3)cc2)CC1	22	.	51*	77	-5	1
